Molecules are shown by their SMILES. About 2,900 (47%) of roughly 6,200 compounds were called active. No stated cut-off is given here; in the data, active means inhibition above about 50%; inactive means the rest. The set was probably picked from earlier hits. This is one part of the list.

The assay can be described thus: Mycobacterium tuberculosis growth inhibition, primary screen (AID 1259343). As to conditions: inhibition: at 10 µM, hits give high values; outcome: 10 uM.
As for `COc1ccc(C2CCCN2C2=NCc3cnn(C(C)(C)C)c3N2)cc1` (stereo unspecified), the inhibition (commonly the drop in the measured response relative to a control, in per cent) was 10% (inactive).
In the case of `CCCC(=O)N1CCCC1C(=O)Nc1ccc(-c2ccccc2)nn1` (stereo unspecified) it was -13% (inactive); in that of `N#CCSc1nc2c(c(C3CC=CCC3)c1C#N)CCC2` (stereo unspecified), 66.1% (active); in that of `C=CCNC(=O)Cn1c(-n2nc(C)cc2C)nc2c(c1=O)CCCC2`, 98% (active).
In the case of `C(=NN1CCOCC1)c1cn(-c2ccccc2)nc1-c1cc2ccccc2o1`, the inhibition was 88.6% (active).
`COc1cc(=C2C=c3ccccc3=N2)[nH]/c1=C\c1[nH]c(C)cc1C`: the inhibition was -5.42% (inactive).
In the case of `O=C(COC(=O)c1cc2c(s1)CCC2)NCCN1C(=O)CSC1=O` it was 71.9% (active); in that of `Clc1ccc(-c2nc(NCCN3CCOCC3)c3ccc(Cl)cc3n2)cc1`, 47.7% (inactive).
Turning to `COc1ccc(Oc2cnn(-c3ccc(Cl)cc3)c(=O)c2Nc2ccc(C(=O)O)cc2)cc1`, the inhibition is 28% (inactive).
As to `O=C(NCC1CCCCO1)c1cc(COc2c(F)cccc2F)on1` (stereo unspecified), the inhibition was 65.1% (active).
`COc1ccc(/C=C/CN2CCCC(CO)(Cc3cccc(Cl)c3)C2)cc1` (stereo unspecified): the inhibition entry is “inactive”.
In the case of `O=Cc1ccc(-c2ccc(Cl)cc2Cl)[nH]1` it was 91.2% (active); in that of `CCN(C)c1cc(N2CCN(Cc3cc4ccccc4n3C)CC2)ncn1`, 49.3% (inactive).
Take `CCOc1ccccc1C(=O)Nc1cc(C)nn1-c1nc(C)cc(=O)[nH]1`: the inhibition was 101% (active).
In the case of `Fc1cccc(CSc2ncnc3c2nnn3Cc2ccccc2F)c1` it was 29.2% (inactive); in that of `COc1ccc(N=Cc2c(NCCO)nc3c(C)cccn3c2=O)cc1`, 75.7% (active); in that of `O=C(c1ccc(-c2ccc(O)cc2)nc1)N1CCC(CCc2ccccc2)CC1`, 83.7% (active).
As to `O=c1oc(-c2ccc([N+](=O)[O-])cc2Cl)nc2cc(Cl)ccc12`, the inhibition is 28.8% (inactive).
For the compound `COc1ccc2c(c1)OC1(O)COc3cc(OC)c(OC)cc3C1=C2` (stereo unspecified), the inhibition was 61.7% (active).
As for `O=C(CSc1nnc(Cc2ccccc2)o1)c1ccc2ccccc2c1`, the figure is 67.7% (active).
In the case of `Cc1cccc2nc(COc3ccc4ccccc4c3Br)cn12` it was 41.5% (inactive).
Regarding `NC(COCc1ccccc1)c1csc(Nc2nncc3ccccc23)n1` (stereo unspecified), the inhibition is 71% (active).
As for `Cc1ccc(-c2nc(C)c(C(C)C)c(N3CCNCC3)n2)cc1`, the figure is 44% (inactive).
As to `Cc1ccc(Cl)cc1N1CCN(C(=O)Nc2nncs2)CC1`, the inhibition was 2.42% (inactive).
In the case of `Fc1ccccc1-c1noc2nc(OCc3ccccn3)ccc12` it was 90.2% (active); in that of `O=S(=O)(c1ccc(Cl)cc1)c1nc(Nc2ccc(F)cc2F)sc1Cl`, 82.6% (active); in that of `c1ccc(CSc2nn3cc(-c4ccccc4)nc3s2)cc1`, 16.3% (inactive).
In the case of `C=Cc1ccc(Cn2cc(C(=O)NCc3ccco3)sc2=O)cc1` it was 7.16% (inactive); in that of `COc1ccc(CC(=O)Nc2cc(C)nn2-c2nc(C)cc(=O)[nH]2)cc1OC`, 99% (active); in that of `COc1ccc(-c2cc(C(=O)O)n3nc(-c4ccc(Cl)cc4)cc3n2)cc1`, 41.5% (inactive).
Take `O=C(NCc1ccco1)C12CC3CC(CC(C3)C1)C2`: the inhibition was 98.1% (active).
With `Cc1cc(C=C2Sc3ccccc3N2C)cc(C)[n+]1-c1ccccc1`, the inhibition was 41.1% (inactive).
As for `CCc1cc(=O)[nH]c(-n2nc(C)cc2NC(=O)c2cccc3ccccc23)n1`, the figure is 13.9% (inactive).
Consider `O=[N+]([O-])c1cc(NC(=S)NC2CCCCC2)ccc1Cl`, for which the inhibition is 99.3% (active).
As for `CCC(Sc1ncnc2c1nnn2-c1ccc(OC)cc1)C(=O)OC` (stereo unspecified), the figure is -33.3% (inactive); as for `Cc1nc2ccc(I)cn2c1C=NNc1ccc(Cl)cc1`, 17.7% (inactive).
As for `CCc1nn2c(NCCOC)cc(C)nc2c1-c1ccccc1`, the figure is 32.2% (inactive).
As for `COc1ccccc1OCCCCOc1ccccc1Cl`, the figure is 67.2% (active); as for `CCOc1ccc(Nc2nc(-c3c(C)nc4ccccn34)cs2)cc1`, 61.2% (active); as for `N#Cc1c(F)cccc1Oc1ccc(C(=O)O)cc1`, 39.2% (inactive).
With `Cc1cc(NC(=O)Cn2cnc3c(nnn3-c3cccc(F)c3)c2=O)no1`, the inhibition is 87.4% (active).
As for `Cc1ccc(C=NNC(=S)NCCCN2CCOCC2)s1`, the figure is 102% (active); as for `CNC(=O)c1ccc(N(C)Cc2ccc(Cl)s2)nc1`, 18.8% (inactive).
As for `CCC(=O)Nc1sc2c(c1-c1nc3ccccc3s1)CCN(C)C2`, the figure is 30.1% (inactive).
With `CCCCCn1c(=O)c2c(nc3n2CC(C)CN3C2CCCCC2)n(C)c1=O` (stereo unspecified), the inhibition is 92.2% (active).
As for `CCCc1oc2cc(O)ccc2c(=O)c1Oc1ccccc1`, the figure is 80.2% (active); as for `Cc1nc2sc3c(c2c(=O)o1)CCCCC3`, 102% (active); as for `O=S(=O)(Nc1ccc2c(c1)CCC2)c1ccc(Br)cc1`, 32.5% (inactive).
In the case of `COc1ccc(C)cc1C(=O)Nc1ccc(N2CCCCC2)nc1` it was 2.05% (inactive); in that of `Cc1ccn2cc(C(=O)Nc3nc4ccccc4s3)nc2c1`, 50.8% (active); in that of `COCC(=O)Nc1cccc(-c2ccc3c(c2)OCCO3)c1`, 63.2% (active).
Regarding `O=C(Nc1ccccc1)Nc1ccc(Cl)c(Cl)c1`, the inhibition was 95.9% (active).
As for `O=C(O)c1ccc(OS(=O)(=O)c2ccc(Cl)c(Cl)c2)cc1`, the figure is 35.4% (inactive).
As for `CCOC(=O)Cn1c(=NC(=O)c2cc(C)no2)sc2cccc(F)c21`, the figure is 49.7% (inactive); as for `COCCN=c1scc(-c2ccc(OC(F)F)cc2)n1N=Cc1ccc(OC)cc1`, 63.2% (active).
In the case of `O=C(O)CCN(Cc1ccco1)c1nc(-c2cccc(Br)c2)nc2ccccc12` it was 2.99% (inactive).
For the compound `Cc1ncc(COc2ccc(-c3ccc(C#N)cc3)cc2)s1`, the inhibition was 43.5% (inactive).
For `COc1ccc(CNC(=O)c2ccc(-c3cccc(Cl)c3)s2)cc1`, the inhibition is 54.9% (active).
In the case of `CCOc1ccc(C(=O)Nc2cc(C)nn2-c2nc(C)c(C)c(=O)[nH]2)cc1OCC` it was 98.7% (active); in that of `CCc1ccc(S(=O)(=O)N2CCC(CO)(Cc3ccc(OC)cc3)CC2)s1`, 15.3% (inactive).
As for `O=C(Cc1c[nH]c2cccc(Br)c12)OCC1CC1`, the inhibition was -40.3% (inactive).
In the case of `O=C(C=Cc1cccs1)NC1CCCCC1` it was 37% (inactive); in that of `CN(Cc1ccccc1)c1cccc(-n2ccnc2)n1`, 3.53% (inactive).
On to `O=C(O)c1csc(-c2cnn(-c3ccccc3)n2)n1`, for which the inhibition is 33.6% (inactive).
In the case of `Cc1ccsc1C=NNc1ncnc2sc(C)c(C)c12` it was 66.9% (active); in that of `Cc1cc(Cl)ccc1OC(C)c1nnc(SCCC2CCCCC2)o1` (stereo unspecified), 10.5% (inactive).

The values above are taken from PubChem BioAssay AID1259343 (VanderVen Lab, College of Veterinary Medicine, Cornell …, 2017).
